Laboratory results from PubChem BioAssay (NCI).
Compounds without any hit were thinned out: in the full panel of roughly 83,000, 20% have a hit.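 Interpretation: 100, growth as untreated; towards 0, rising growth inhibition; 0, no net growth; 0 to -100, cell death. Compounds scoring below 10 were considered active.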 Values without a mark were called inactive. Calls of active or inactive are those of the source.

What follows are molecules tested on HL-60(TB) leukemia (assay: NCI-60 one-dose screen, 48 h (100 = growth as untreated, 0 = no growth, -100 = all killed)). Details: 10 µM unless noted.

SMILES | growth
S=c1cnc2ccccc2[nH]1 | 86.4%
COc1ccc(/C=C/C(=O)Nc2ccc(-c3nc4ccc(OC)cc4s3)cc2)cc1 | 99.3%
COc1ccc(-c2cc(-c3ccccc3)nc(NCCNc3ccnc4cc(Cl)ccc34)n2)cc1 | -58.7% (active)
Cc1nn(-c2ccccc2)c(N)c1N=C1NC(=O)/C(=C/c2ccc(Br)cc2)S1 | 77.9%
Nc1cc2[nH]c(=O)c3ccccc3c2cc1Br | 125%
CCOc1cc(/C=C/C(=O)CC(=O)/C=C/c2ccc(OC(=O)CNc3nc4ccc(OC)cc4s3)c(OCC)c2)ccc1OC(=O)CNc1nc2ccc(OC)cc2s1 | 21.5%
COc1ccc(-c2nc3ccc(C)cc3c3c2c(=O)n(C)c(=O)n3C)cc1OC | 98.1%
CCN(CC)CCC(CNc1c(C)cnc2cc(Cl)ccc12)c1ccc(Cl)cc1 (stereo not given) | 52.5%
CC(C)(C)c1cc(O)c(C(C)(C)C)cc1O | 35.1%
CC(=O)c1cc2c(N)c(C(=O)Nc3cccc4ccccc34)sc2nc1C | -10.7% (active)
Cn1ccnc1C(=O)/C=C/c1ccc(CC(=O)Nc2ccc(Br)cc2)cc1 | 0.748% (active)
Cc1cccc2cc(/C=C/C(=O)/C=C/c3ccc(Cl)cc3)c(=O)[nH]c12 | 44.2%
CC1(C)CC(=O)CC2(C1)N=C(N)Nc1nc3ccccc3n12 (stereo not given) | 92.5%
N#Cc1c(NC(=O)c2cccc(C(F)(F)F)c2)sc2c1CCC(=O)C2 | -8.73% (active)
Nc1ccc(Br)cc1C(F)(F)F | 90.2%
COc1ccc(-c2cc(-c3cccnc3)nc3sc(C(=O)Nc4ccccc4)c(N)c23)cc1OC | 60.2%
CCCCCCN=C(N)CCCCCCCCCCC(N)=NCCCCCC | 55.1%
Cc1[nH]c(C(=O)Nc2ccc(C(=O)N3CCNCC3)cc2OC(C)C)c(Cl)c1Cl | 57.4%
CC(C)Cc1ccc([C@H](C)C(=O)O)cc1 | 92.9%
CCOc1ccc(Nc2nc(-c3ccc4c(c3)NC(=O)CO4)cs2)cc1 | 66.9%

SMILES | growth
CC[C@@H](C(=O)[C@@H](C)[C@@H](O)[C@H](C)[C@@H]1O[C@@H]([C@@H](CC)C(=O)O)CC[C@@H]1C)C1O[C@]2(C=CC(=O)[C@]3(CC[C@@](C)([C@H]4CC[C@](O)(CC)[C@H](C)O4)O3)O2)[C@H](C)C[C@@H]1C (stereo not given in full) | -32.7% (active)
CCC1(c2ccccc2)Oc2ccccc2-n2c(C#N)c3ccccc3c2C1=O (stereo not given) | 92.8%
COc1ccccc1NC(=O)C1CC(c2ccc(F)cc2)=NO1 (stereo not given) | 103%
CS(=O)(=O)c1cccnn1 | 108%
CCOC(=O)Cn1c(-c2nonc2NC(=O)c2ccccc2F)nc2ccccc21 | 35.1%
O=C1OCC2=C1C(c1ccc3c(c1)OCO3)CC(=O)N2c1cccc(Cl)c1 (stereo not given) | 95.6%
CCC1C(=O)COC1=O (stereo not given) | 96.9%
C/C(=N\NC(=O)c1ccncc1)c1ccc(N)cc1 | 90.2%
Fc1cccc(CNc2c3ccccc3nc3ccccc23)c1 | 47%
O=C(Nc1ccc(Br)c(Cl)c1)c1cc(F)ccc1O | -33.4% (active)
C[C@H]1C[C@@H](n2cnc3c(N)nccc32)[C@H](O)[C@@H]1O | 80.5%
BrC1=C(Br)C(Br)(Br)C(Br)=C1Br | 27.4%
O=C1C(Cl)=C(Cl)C(=O)c2c1nc1n2CCCC1 | 74.8%
COC(OC)c1ccccc1 | 77.6%
COc1ccc(-c2nc(-c3nc4ccc(C)cc4[nH]3)c3ccccn23)cc1 | 30.5%
[O-][N+](=Nc1cccc(Cl)c1)c1cccc(Cl)c1 | 132%
NCCCN(CCCN)CCCNCc1c2ccccc2c(CNCCCN(CCCN)CCCN)c2ccccc12 | 100%
C=C1c2c(Cl)ccc(O)c2C(O)=C2C(=O)[C@]3(O)C(O)=C(C(N)=O)C(=O)[C@@H](N(C)C)[C@@H]3[C@@H](O)[C@H]12 | -24.8% (active)
COc1ccccc1/C=C/C(=O)CCC(=O)O | 88.3%
O=C1NC(=S)NC(=O)C1CC(=O)n1c(-c2ccccc2)nc2ccccc21 | 104%
